High-throughput results from PubChem BioAssay.
KB-3-1 tox = qHTS assay for MDR1-selective chemotherapeutics: Primary screen using the parental adenocarcinoma cell KB-3-1; KB-3-1 viability, CellTiter-Glo ATP luminescence, 72 h; Potency, µM (doses to about 46.1 µM), actives largely listed as cytotoxic; 1.4% of 400,000 active; AID 1347075, 2019; note: % is set by controls: 0 for no effect and ±100 for the full control effect; nearly all actives have a fitted effect of over 60% in size
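Parental KB-3-1 viability, qHTS format: 72 h compound exposure, 37 °C; CellTiter-Glo; media-only wells and DMSO plates as controls; concentration-effect fits on corrected data.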
HT1080NT lethal = qHTS for induction of synthetic lethality in tumor cells producing 2HG: qHTS for the HT-1080-NT fibrosarcoma cell line. HT-1080-NT fibrosarcoma viability, CellTiter-Glo ATP luminescence, 48 h. Potency, µM (titrated, usually from 46.1 µM), for the others: at the top dose activity, negative = less viability, hits mostly cytotoxic. 1.6% of 360,000 active. AID 686970, 2013;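 note: NT is the 2HG producing partner of a matched IDH1 knockdown line; 0% = DMSO-treated cells and -100% = media-only wells without cells; nearly all actives have a fitted effect of over 55% in size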
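Viability of the 2HG-overproducing fibrosarcoma line after 48 hours of compound exposure at 37 degrees C was determined by luminescence with CellTiter-Glo, and concentration-effect curves were then fitted and categorized.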
MCF10A rereplic = A quantitative high throughput screen for small molecules that induce DNA re-replication in MCF 10a normal breast cells. MCF 10A DNA re-replication, Hoechst nuclear intensity, 48 h. Potency, µM (doses to about 46.1 µM), inactives show top-dose activity, positive = re-replication, usual class: activators. AID 624296, 2012. 2.9% of 350,000 active; note: % of control where 0% means no effect; nearly all actives have a fitted effect of over 50% in size
KB-V1 MDR tox = qHTS assay for MDR1-selective chemotherapeutics: Primary screen using the drug-selected MDR subline cells KB-V1. KB-V1 MDR cells viability, CellTiter-Glo, 72 h. Potency, µM (titrated, usually from 46.1 µM), usual class: cytotoxic. 3.4% of 400,000 active; note: % is set by controls: 0 for no effect and ±100 for the full control effect; nearly all actives have a fitted effect of over 60% in size
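Cells of the MDR subline KB-V1 are plated, dosed with compound at multiple concentrations, and incubated 72 h at 37 degrees C; CellTiter-Glo is then added and luminescence read after 10 min.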
HT1080 IDH1KD tx = qHTS for induction of synthetic lethality in tumor cells producing 2HG: qHTS for the HT-1080-IDH1KD cell line; HT-1080 IDH1 knockdown viability, ATP luminescence, 48 h; Potency, µM (titrated, usually from 46.1 µM), for inactives: at the highest dose activity, negative = toxicity, usual class: cytotoxic; 2% of 360,000 active; AID 686971, 2013;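 note: 0% = DMSO wells and -100% = cell-free medium wells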
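CellTiter-Glo luminescence after 48 h compound exposure at 37 degrees C of IDH1-knockdown HT-1080 cells in 5% FBS RPMI. %Activity scaled between DMSO wells and cell-free media wells, with curves fitted and assigned curve classes.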
SW480 rereplic = A quantitative high throughput screen for small molecules that induce DNA re-replication in SW480 colon adenocarcinoma cells | 1.8% of 340,000 active | SW480 DNA re-replication, Hoechst DNA content imaging, 48 h | Potency, µM (highest dose often 46.1 µM), inactives show at the top dose re-replication activation, hits mostly activators; note: % of control where 0% means no effect; nearly all actives have a fitted effect of over 55% in size
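250 cells/well; 23 nL cpd via pin tool; 48 hr, 37 C, 5% CO2; Hoechst 40 min; imager read of total nuclear intensity, ex 405/em 500-530 nm.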
Active calls of the source: *; i = inactive; ? = inconclusive; . = no result given; [ ] = remark or other dose. Hits are enriched below; roughly 8% of the tested compounds scored in any of these assays. Calls come from the whole dose curve; as a rule, active = well fitted curve in the direction sought with a large enough effect; inconclusive = small, poorly fitted or top-dose-only effect, or another doubt; inactive = no such curve, though single readings can be large; an effect the other way counts as inactive or inconclusive. Potency is the fitted concentration of half-maximal effect.

SMILES	KB-3-1 tox	HT1080NT lethal	MCF10A rereplic	KB-V1 MDR tox	HT1080 IDH1KD tx	SW480 rereplic
Nc1nc2sc3c(c2cc1C(=O)N1CCOCC1)CCCC3	i	1%	17%	i	9%	2%
CCOc1ccc(CCNc2ncnc3onc(-c4ccc(F)cc4)c23)cc1OCC	i	.	.	2.6µM*	.	.
O=[N+]([O-])c1c(NCCCO)cc(SCc2ccco2)c2nonc12	i	-25%	?	i	?	?
O=C(NCC1CCCO1)C(=O)N/N=C/c1cccc(Cl)c1 (stereo not given)	i	3%	0%	i	7%	-1%
c1ccc(Nc2nc(Nc3ccccc3)nc(N3CCNCC3)n2)cc1	i	23µM*	4%	?	?	?
Cc1cc(C)c2sc(N(CCCN(C)C)C(=O)c3ccc(S(=O)(=O)N(C)Cc4ccccc4)cc3)nc2c1	?	-18%	?	21µM*	-22%	?
CC1=NN(c2ccccc2)C(=O)/C1=C/C=C/c1ccccc1	?	3.3µM*	9.2µM*	?	9.2µM*	7.3µM*
O=C(NCc1cccc(Cl)c1)C1Cc2c(-c3cccc(F)c3)ccnc2O1 (stereo not given)	i	?	.	?	?	.
O=C(COc1ccc(F)cc1)Nc1nc(-c2ccccn2)cs1	?	-20%	15%	5.8µM*	?	?
CCc1ccc2nc(N3C(=O)C(O)=C(C(=O)c4ccco4)C3c3cccs3)sc2c1 (stereo not given)	?	-4%	15µM*	5.8µM*	-20%	-108%
CCOc1ccc(-c2cn3c(n2)sc2cc(C(=O)NCCc4ccc(OC)c(OC)c4)ccc23)cc1	i	.	.	i	.	.
CCOC(=O)COC(=O)c1ccc(Oc2cc(C)nc(SC)n2)cc1	i	0%	6%	i	-1%	-5%
CCOc1ccc(NC(=O)c2cccnc2Cl)c([N+](=O)[O-])c1	i	8%	8%	?	4%	23µM*
NC(=S)N=Nc1c(O)n(Cc2ccccc2)c2ccccc12	i	-21%	15%	i	-23%	-7%
N#CC1=C(N)Oc2cc(N)ccc2C1c1cccc(F)c1 (stereo not given)	5.2µM*	2.9µM*	13µM*	?	2.3µM*	12µM*
CC(CCc1ccccc1)NCc1ccc(Cl)cc1Cl (stereo not given)	i	3%	?	i	0%	-15%
c1ccc(-c2nnc(-c3ccco3)n2-c2ccccc2)cc1	i	14%	?	18µM*	1%	1%
COc1cc(/C=N/Nc2nc(Nc3ccccc3)nc(N3CCCCC3)n2)ccc1OCC(=O)O	i	2%	-3%	i	26%	-9%
CN1C(=O)CSc2ccc(NC(=O)N3CCc4ccccc43)cc21	i	-28%	?	16µM*	-7%	1%
O=C(O)c1ccccc1NC(=O)N1CCOCC1	i	-1%	-14%	i	12%	-3%
CC(C)c1ccc(NC(=O)CSc2nc(=O)n(Cc3cccnc3)c3c2CCC3)cc1	i	.	.	i	.	.
O=C(NCC1CCCO1)c1cccc2c1C(=O)c1ccc(N3CCC(Cc4ccccc4)CC3)cc1S2(=O)=O (stereo not given)	?	-12%	3.7µM*	23µM*	-19%	3%
CCCCN(C)CCNC(=O)c1ccc(Cn2c(=S)[nH]c3ccc(Br)cc3c2=O)cc1	i	21µM*	2%	i	15µM*	-5%
COc1cc(C2Nc3ccccc3C(=O)N2Cc2ccco2)ccc1O (stereo not given)	i	.	.	i	.	.
CN(C)c1cc(F)c(C=O)cc1F	i	.	.	i	.	.
SMILES	KB-3-1 tox	HT1080NT lethal	MCF10A rereplic	KB-V1 MDR tox	HT1080 IDH1KD tx	SW480 rereplic
Cc1cc(C)c2nc(/N=C(\N)NC(=O)Nc3ccccc3)nc(C)c2c1	i	-16%	21µM*	?	-16%	9.2µM*
COc1ccccc1OCC(=O)Nc1cc(S(=O)(=O)N2CCCCC2)ccc1N1CCCCC1	i	7%	?	i	4%	3%
O=C(O)CC/C(=N/Nc1ccc([N+](=O)[O-])cc1)C(=O)O	i	1.6µM*	1%	i	5.8µM*	8%
Cc1ccccc1C(=O)OCc1cc(=O)n2nc(-c3cccs3)sc2n1	i	.	.	i	.	.
Cn1c(CCCNC(=O)c2ccccc2)nc2ccccc21	i	7%	-1%	i	15%	-6%
Cc1ccc(/C=N/NC(=O)c2cc(-c3ccccc3)nc3ccccc23)o1	i	?	5.8µM*	i	?	?
N#CC1=C(SCC(=O)c2ccccc2)NC2=C(C(=O)CCC2)C1c1ccco1 (stereo not given)	18µM*	?	8.9µM*	?	4.6µM*	15µM*
Cc1c(CCOC(=O)c2ccc(N3CCOCC3)c([N+](=O)[O-])c2)sc[n+]1CC#N	21µM*	23µM*	16µM*	?	?	27%
O=C(Nc1ccc(Nc2ccccc2)cc1)c1ccc(Br)o1	?	-1%	20%	13µM*	?	3%
O=C(NCCN1CCC(n2c(=O)[nH]c3ccccc32)CC1)c1ccc(Cl)cc1	i	?	.	i	-19%	.
O=[N+]([O-])c1ccccc1C=NNc1ccccc1	i	?	10%	i	?	6%
CC(=C/c1ccccc1)/C=N/NC(=O)c1cccs1	i	-17%	13%	?	-22%	-5%
CCn1nc(NC(=O)c2ccccc2)c2cc3cccc(C)c3nc21	i	-18%	6.5µM*	i	-29%	12µM*
CCN1CCN(c2ccc(S(=O)(=O)N3CCCCC3)cc2NC(=O)c2ccc([N+](=O)[O-])s2)CC1	?	-16%	?	?	-9%	13µM*
CC(=O)/C(=N\Nc1ccccc1Cl)Sc1cccc2cccnc12	i	21µM*	?	?	?	?
Cc1cc[n+](C)c2ccccc12	i	.	.	i	.	.
